Results on twelve compounds are retold here after PubChem BioAssay (Tox21).

Values joined by “and” are separate entries in the source; they are usually repeats but may differ in a detail not shown here. Identical values can stand only once. Results filed as inconclusive are left out. Some compounds were tested as several samples or in several runs, with calls that do not always agree. Active and inactive are the calls of the source. Calls follow the shape of the dose curve; as a rule, active = well fitted curve in the direction sought with a large enough effect in the repeat runs; inconclusive = weak or mixed curves; inactive = no such curve, though single readings can be large; an effect the other way counts as inactive or inconclusive.

Assay [1] in a line: qHTS RealTime-Glo MT Cell Viability Assay in HEK293 cells - 16 hour (AID 1224872). Also: nearly all actives have a fitted effect of over 50% in size. Also: potency is read from the fitted curve at half-maximal effect. An outline of the steps:
(§1)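 Quantitative high-throughput screen of the Tox21 10K library in HEK293: cells and RealTime-Glo reagents plated together, compound added at 5 h, luminescence monitored through 40 h at 37 C.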
For orientation: qHTS replaces the single test concentration by a dilution series.

Assay [2] is described as follows: qHTS RealTime-Glo MT Cell Viability Assay in HepG2 cells - 8 hour (AID 1224873). Also: nearly all actives have a fitted effect of over 55% in size. The method, boiled down:
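HepG2 cells (600/well) mixed with RealTime-Glo MT reagent, settled 5 h at 37 C/5% CO2 before compound addition. Nonlytic NanoLuc luminescence from viable-cell prosubstrate reduction read repeatedly during 40 h treatment at 37 C.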

A short description of assay [3]: qHTS RealTime-Glo MT Cell Viability Assay in HEK293 cells - 40 hour (AID 1224874). Also: nearly all actives have a fitted effect of over 50% in size. Also: potency is read from the fitted curve at half-maximal effect. To be noted: RealTime-Glo luminescence; max response: stronger effect = lower value. The method, boiled down: (§2)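 Luminescence readout at each listed time point; HEK293, 600 cells/well, RealTime-Glo MT reagent added with cells; compounds pinned (23 nL in DMSO) after 5 h at 37 C; continuous culture at 37 C.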

Assay [4] in a line: A CellTox Green Cytotoxicity Assay to monitor cytotoxicity in HEK293 cells - 24 hour (AID 1224875). Also: series mostly up to about 77 µM; nearly all actives have a fitted effect of over 45% in size. An outline of the steps: (§3)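 Read-out: fluorescence of a cell-impermeant cyanine dye staining DNA of dead cells, proportional to cytotoxicity. HEK293, 600 cells/well with reagent, compound (23 nL DMSO) added after 5 h; reads at 0, 8, 16, 24, 32, 40 h.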
Assay [5] in a line: A CellTox Green Cytotoxicity Assay to monitor cytotoxicity in HepG2 cells - 16 hour (AID 1224876). Also: nearly all actives have a fitted effect of over 45% in size. An outline of the steps: (§4)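 HepG2, 600 cells/well premixed w/ CellTox Green; 5 h settle, 37 C/5% CO2; pintool cpd add (DMSO); 37 C, 40 h; fluorescence read at 0, 8, 16, 24, 32, 40 h.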
Assay [6] in a line: qHTS RealTime-Glo MT Cell Viability Assay in HepG2 cells - 32 hour (AID 1224877). Also: nearly all actives have a fitted effect of over 55% in size. An outline of the steps: (§5)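 Compound treatment began 5 h after plating HepG2 cells (600/well) with NanoLuc luciferase and prosubstrate. Plates stayed at 37 C for 40 h; luminescence was captured at six time points, 0 h through 40 h.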
The nature of assay [7]: A CellTox Green Cytotoxicity Assay to monitor cytotoxicity in HepG2 cells - 24 hour (AID 1224878). Also: nearly all actives have a fitted effect of over 45% in size. An outline of the steps: as §4
Assay [8] in a line: A CellTox Green Cytotoxicity Assay to monitor cytotoxicity in HepG2 cells - 40 hour (AID 1224879). Also: nearly all actives have a fitted effect of over 40% in size. An outline of the steps:
as §4

The nature of assay [9]: qHTS RealTime-Glo MT Cell Viability Assay in HEK293 cells - 0 hour (AID 1224880). Also: top concentration of the series differs between compounds; nearly all actives have a fitted effect of over 45% in size. The method, boiled down: as §2
The nature of assay [10]: A CellTox Green Cytotoxicity Assay to monitor cytotoxicity in HEK293 cells - 32 hour (AID 1224881). Also: nearly all actives have a fitted effect of over 40% in size. An outline of the steps: as §3
Assay [11] can be described thus: A CellTox Green Cytotoxicity Assay to monitor cytotoxicity in HepG2 cells - 0 hour (AID 1224882). Also: nearly all actives have a fitted effect of over 35% in size. An outline of the steps: as §4
Assay [12] can be described thus: A CellTox Green Cytotoxicity Assay to monitor cytotoxicity in HepG2 cells - 32 hour (AID 1224883). Also: nearly all actives have a fitted effect of over 50% in size. An outline of the steps:
as §4

Assay [13] in a line: A CellTox Green Cytotoxicity Assay to monitor cytotoxicity in HEK293 cells - 8 hour (AID 1224884). Also: nearly all actives have a fitted effect of over 35% in size. The method, boiled down:
as §3

A short description of assay [14]: qHTS RealTime-Glo MT Cell Viability Assay in HepG2 cells - 16 hour (AID 1224885). Also: nearly all actives have a fitted effect of over 50% in size. An outline of the steps:
as §5

Assay [15] is described as follows: qHTS RealTime-Glo MT Cell Viability Assay in HEK293 cells - 24 hour (AID 1224886). Also: nearly all actives have a fitted effect of over 50% in size. Also: potency is read from the fitted curve at half-maximal effect. The method, boiled down: as §1
The nature of assay [16]: qHTS RealTime-Glo MT Cell Viability Assay in HEK293 cells - 8 hour (AID 1224887). An outline of the steps: as §2
The nature of assay [17]: A CellTox Green Cytotoxicity Assay to monitor cytotoxicity in HEK293 cells - 16 hour (AID 1224888). Also: nearly all actives have a fitted effect of over 35% in size. The method, boiled down: as §3
Assay [18] can be described thus: qHTS RealTime-Glo MT Cell Viability Assay in HepG2 cells - 0 hour (AID 1224889). Also: nearly all actives have a fitted effect of over 50% in size. The method, boiled down: as §5
The nature of assay [19]: A CellTox Green Cytotoxicity Assay to monitor cytotoxicity in HepG2 cells - 8 hour (AID 1224890). Also: nearly all actives have a fitted effect of over 45% in size. The method, boiled down:
as §4

Assay [20] is described as follows: qHTS assay to identify small molecule antagonists of the estrogen receptor alpha (ER-alpha) signaling pathway using the BG1 cell line in the presence of 0.1 nM 17-beta-estradiol - cell viability counter screen (AID 1259241). Also: nearly all actives have a fitted effect of over 40% in size. An outline of the steps: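 Estradiol-stimulated (0.1 nM) VM7Luc4E2 cells exposed to compounds 22 hr; viability measured by fluorescence of cleaved CellTiter-Fluor substrate after 30 min.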
% is scaled to controls: 0 for no effect and ±100 for the full control effect.

On to `O=Cc1ccccc1O`, for which the Potency result in [1], in assay [2], in assay [4], in assay [5], in assay [6] and in assay [7] was “inactive” in each case. Also, the Potency result in assay [8], in [9], in [10], in assay [11], in assay [12] and in assay [13] was “inactive” in each case. Also, the Potency result in [14], in [15], in [16], in assay [17], in assay [18] and in [19] was “inactive” each time. Also, in [20], the Potency entry is “inactive”. For the same compound, the max response in [3] is 3.18% (inactive) and 0.0852% (inactive).
For the compound `CC(C)=CCCC(C)CCO` (centres undefined), the Potency result in assay [1], in assay [2], in [4], in assay [5], in [6] and in assay [7] was “inactive” in each case. Also, the Potency entry in assay [8], in assay [9], in [10], in assay [11], in [12] and in assay [13] was “inactive” in each case. The Potency result in assay [14], in [15], in [16], in [17], in [18] and in assay [19] was “inactive” each time. Also, the Potency result in assay [20] was “inactive”. Also, the max response in assay [3] is -3.95% (inactive) and 4.54% (inactive).
Turning to `COc1ccc(OC)c(C(O)CNC(=O)CN)c1` (centres undefined), the Potency entry in assay [1], in assay [2], in [4], in [5], in [6] and in assay [7] was “inactive” throughout. For the same compound, the Potency result in [8], in assay [9], in [10], in assay [11], in assay [12] and in assay [13] was “inactive” each time. Besides, the Potency entry in assay [14], in assay [15], in assay [16], in assay [17], in assay [18] and in [19] was “inactive” each time. In addition, the Potency result in [20] was “inactive”. Further, the max response in assay [3] is 2.49% (inactive) and 0.0352% (inactive).
For the compound `C[Si](C)(C)O[Si](C)(C)C`, the Potency result in assay [1], in assay [2], in [4], in [5], in assay [6] and in assay [7] was “inactive” throughout. Besides, the Potency entry in [8], in [9], in assay [10], in assay [11], in assay [12] and in assay [13] was “inactive” in each case. For the same compound, the Potency entry in assay [14], in [15], in [16], in assay [17], in assay [18] and in [19] was “inactive” each time. For the same compound, the Potency entry in assay [20] was “inactive”. In addition, the max response in assay [3] is -0.246% (inactive) and 0.761% (inactive).
Regarding `c1ccc2c(c1)c1cccc3ccc4cccc2c4c31`, the Potency result in assay [1], in assay [2], in [4], in [5], in [6] and in assay [7] was “inactive” in each case. The Potency entry in assay [8], in assay [9], in assay [10], in assay [11], in [12] and in [13] was “inactive” in each case. In addition, the Potency result in assay [14], in assay [16], in assay [17], in [18], in assay [19] and in [20] was “inactive” each time. Besides, the Potency in assay [3] was 19.5 µM (active); in assay [15], “inactive and 19.5 µM (active)”. In addition, the max response in [3] was -16.2% (inactive).
Turning to `CC(C)CC(C)(O)C#CC(C)(O)CC(C)C` (centres undefined), the Potency entry in assay [1], in assay [2], in assay [4], in assay [5], in assay [6] and in [7] was “inactive” each time. Moreover, the Potency result in assay [8], in assay [9], in assay [10], in [12], in assay [13] and in [14] was “inactive” in each case. Further, the Potency entry in assay [15], in assay [16], in [17], in assay [18] and in [19] was “inactive” throughout. The max response in assay [3] is -20.8% (inactive) and -13.4% (inactive).
With `CN1C(C(=O)Nc2ccccn2)=C(O)c2ccccc2S1(=O)=O`, the Potency result in assay [1], in [2], in assay [4], in assay [5], in [6] and in [7] was “inactive” each time. For the same compound, the Potency result in assay [8], in assay [9], in [10], in assay [12], in assay [13] and in assay [14] was “inactive” in each case. The Potency entry in assay [15], in assay [16], in assay [17], in assay [18] and in [19] was “inactive” throughout. In addition, the max response in [3] is 10.9% (inactive) and -0.648% (inactive).
As for `CCCCOCCOCCO`, the Potency result in assay [1], in assay [2], in [4], in assay [5], in [6] and in assay [7] was “inactive” in each case. Further, the Potency result in assay [8], in assay [9], in assay [10], in [11], in assay [13] and in assay [14] was “inactive” each time. Further, the Potency result in assay [15], in [16], in assay [17], in assay [18], in [19] and in assay [20] was “inactive” in each case. In addition, the max response in assay [3] is 0.043% (inactive) and 0.397% (inactive).
Take `CCOCCOCCO`: the Potency entry in assay [1], in [2], in assay [4], in assay [5], in assay [6] and in [7] was “inactive” each time. The Potency result in assay [8], in [9], in [10], in assay [11], in [13] and in [14] was “inactive” in each case. Besides, the Potency result in assay [15], in assay [16], in [17], in assay [18] and in assay [19] was “inactive” each time. Besides, in [3], the max response is 10.2% (inactive) and 7.38% (inactive).
Turning to `CC(=O)O[C@]1(C(C)=O)CC[C@H]2[C@@H]3C=C(Cl)C4=CC(=O)[C@@H]5C[C@@H]5[C@]4(C)[C@H]3CC[C@@]21C`, the Potency in assay [1] is 21.9 µM (active) and inactive; in [3], 21.9 µM (active); in assay [15], 21.9 µM (active). Also, the Potency result in assay [2], in assay [4], in assay [5], in assay [6], in [7] and in assay [8] was “inactive” in each case. For the same compound, the Potency entry in [9], in assay [10], in assay [11], in [12], in [13] and in [16] was “inactive” throughout. In addition, the Potency result in assay [17], in assay [18] and in assay [19] was “inactive” in each case.
On to `CN(C)CCN(Cc1cccs1)c1ccccn1`, for which the Potency entry in assay [1], in assay [2], in assay [4], in assay [5], in [6] and in assay [7] was “inactive” throughout. Also, the Potency entry in assay [8], in assay [9], in assay [10], in assay [11], in assay [13] and in [14] was “inactive” each time. In addition, the Potency result in assay [15], in assay [16], in [17], in assay [18], in assay [19] and in assay [20] was “inactive” throughout. For the same compound, the max response in assay [3] is -22.8% (inactive) and -7.6% (inactive).
Regarding `c1cc(N(CC2CO2)CC2CO2)ccc1OCC1CO1` (centres undefined), the Potency result in [1], in assay [2], in [4], in [5], in [6] and in assay [7] was “inactive” throughout. Further, the Potency entry in assay [8], in [9], in [10], in assay [11], in assay [12] and in [13] was “inactive” in each case. The Potency result in assay [14], in assay [16], in assay [17], in assay [18] and in [19] was “inactive” each time. The Potency in assay [3] was 19.5 µM (active) and 15.5 µM (active).
